Experimental data taken from paper PMC5540273 (PLoS ONE, 2017).

Columns and labels:
Details in all cases: concentration: 1 μM, replicates: in singlicate; n = 1
LYN = system: LYN
LZK = system: T1, LZK
T1 construct: gene MAP3K13

MAK = system: MAK
MAP3K15 = system: MAP3K15
MAP3K1 = system: MAP3K1
MAP3K2 = system: MAP3K2
MAP3K3 = system: MAP3K3
MAP3K4 = system: MAP3K4
MAP4K2 = system: MAP4K2
MAP4K3 = system: MAP4K3
MAP4K4 = system: MAP4K4
MAP4K5 = system: MAP4K5
MAPKAPK2 = system: MAPKAPK2
MAPKAPK5 = system: MAPKAPK5
MARK1 = system: MARK1
MARK2 = system: MARK2
MARK3 = system: MARK3
MARK4 = system: MARK4
MAST1 = system: MAST1
MEK1 = system: T2, MEK1
T2 construct: gene MAP2K1
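Also: KINOMEscan kinase panel screen.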

Row | Structure (SMILES) | %Inh (LYN) [%] | %Inh (LZK) [%] | %Inh (MAK) [%] | %Inh (MAP3K15) [%] | %Inh (MAP3K1) [%] | %Inh (MAP3K2) [%] | %Inh (MAP3K3) [%] | %Inh (MAP3K4) [%] | %Inh (MAP4K2) [%] | %Inh (MAP4K3) [%] | %Inh (MAP4K4) [%] | %Inh (MAP4K5) [%] | %Inh (MAPKAPK2) [%] | %Inh (MAPKAPK5) [%] | %Inh (MARK1) [%] | %Inh (MARK2) [%] | %Inh (MARK3) [%] | %Inh (MARK4) [%] | %Inh (MAST1) [%] | %Inh (MEK1) [%]
1 | CCCc1ccc(S(=O)(=O)NC2CCN(c3ccnc(Nc4ccc(F)cc4)n3)C2)cc1 (stereo not shown) [GSK1379715] | 0 | 0 | 60 | 0 | 15 | 2 | 0 | 44 | 0 | 1 | 0 | 0 | 15 | 0 | 0 | 0 | 0 | 0 | 48 | 0
2 | Cc1ccc(-c2cc(-c3c[nH]nc3-c3ccccn3)ccn2)cc1 [GW684088] | 1 | 44 | 0 | 0 | 9 | 0 | 0 | 4 | 0 | 0 | 58 | 0 | 0 | 0 | 0 | 14 | 0 | 4 | 64 | 9
3 | CC1=C(C(=O)Nc2cc3cn[nH]c3cc2F)C(c2ccc(C(F)(F)F)cc2)CC(=O)N1 (stereo not shown) [GSK429286] | 0 | 0 | 0 | 16 | 30 | 3 | 0 | 0 | 0 | 0 | 59 | 75 | 21 | 0 | 0 | 0 | 0 | 0 | 0 | 0
4 | Cn1ccc2ncnc(Oc3ccc(NC(=O)Nc4ccccc4)cc3)c21 | 6 | 9 | 6 | 0 | 0 | 0 | 11 | 10 | 0 | 18 | 0 | 0 | 0 | 0 | 11 | 0 | 50 | 10 | 18 | 0
5 | Cl.c1ccc(-c2n[nH]cc2-c2ccnc(-c3ccc(CN4CCOCC4)cc3)c2)nc1 [GW776245] | 6 | 0 | 0 | 0 | 0 | 18 | 17 | 9 | 0 | 0 | 0 | 0 | 13 | 0 | 0 | 6 | 1 | 28 | 0 | 14
6 | Cc1cc(-c2ccc3c(c2)CC[C@@H](N[C@@H](C)c2ccccc2)C3)cnc1N.Cl [GW412617] | 0 | 7 | 15 | 0 | 17 | 20 | 0 | 0 | 97.4 | 36 | 17 | 41 | 13 | 0 | 4 | 10 | 32 | 14 | 0 | 0
7 | CN(C)CCN(C)C(=O)c1cc(-c2ccncc2)c(-c2ccc(Cl)c(O)c2)o1.Cl.Cl [SB-710397] | 24 | 15 | 42 | 0 | 2 | 0 | 0 | 14 | 0 | 0 | 18 | 0 | 2 | 0 | 0 | 0 | 0 | 0 | 10 | 0
8 | Clc1cc(Cl)cc(Nc2ccnc(Nc3cc(Cl)cc(Cl)c3)n2)c1 [GSK175726] | 23 | 0 | 25 | 0 | 0 | 0 | 0 | 0 | 0 | 0 | 0 | 0 | 0 | 0 | 0 | 16 | 0 | 0 | 0 | 0
9 | Cc1cc(NCC(c2ccccc2)c2ccccc2)nc(NCc2ccc(C(F)(F)F)cc2)n1 [GW497681] | 0 | 11 | 17 | 0 | 0 | 0 | 0 | 22 | 0 | 0 | 0 | 0 | 0 | 0 | 0 | 0 | 0 | 0 | 0 | 0
10 | COc1cccc(-c2cc(-c3c[nH]nc3-c3ccccn3)ccn2)c1 [GW680338] | 26 | 28 | 100 | 0 | 15 | 0 | 0 | 15 | 8 | 0 | 40 | 1 | 0 | 1 | 0 | 12 | 0 | 0 | 0 | 16
11 | Cl.O=C(Nc1cccc(-c2nn3ncccc3c2-c2ccnc(Nc3cccnc3)n2)c1)c1c(F)cccc1F [GSK312879] | 18 | 0 | 25 | 24 | 24 | 16 | 0 | 4 | 0 | 3 | 2 | 5 | 21 | 0 | 0 | 0 | 0 | 0 | 6 | 0
